# Laboratory results: ChEMBL document CHEMBL1961873, “Compounds: GSK PKIS; Assays: Nanosyn kinase panel” (2012)
# Tests used:
# [1] = biological target: T1, 3-phosphoinositide-dependent protein kinase 1 (Homo sapiens) (UniProt O15530); details: at 0.1 µM;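 also: values are mean inhibition of PDK1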
# T1 sequence (whole entry): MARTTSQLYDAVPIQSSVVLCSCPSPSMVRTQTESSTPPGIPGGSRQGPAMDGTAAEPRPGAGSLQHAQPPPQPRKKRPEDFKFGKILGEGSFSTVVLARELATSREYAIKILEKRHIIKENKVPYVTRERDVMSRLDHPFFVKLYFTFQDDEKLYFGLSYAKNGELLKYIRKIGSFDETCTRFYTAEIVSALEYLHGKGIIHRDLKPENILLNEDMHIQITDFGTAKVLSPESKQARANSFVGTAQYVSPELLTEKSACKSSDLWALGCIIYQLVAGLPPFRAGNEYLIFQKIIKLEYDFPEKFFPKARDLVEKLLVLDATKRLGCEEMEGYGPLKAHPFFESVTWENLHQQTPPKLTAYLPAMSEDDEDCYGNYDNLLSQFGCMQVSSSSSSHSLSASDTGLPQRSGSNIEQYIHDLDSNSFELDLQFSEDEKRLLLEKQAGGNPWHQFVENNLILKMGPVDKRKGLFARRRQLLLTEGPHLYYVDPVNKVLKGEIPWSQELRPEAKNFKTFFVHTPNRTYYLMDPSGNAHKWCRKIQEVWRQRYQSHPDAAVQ
# [2] = biological target: cAMP-dependent protein kinase catalytic subunit alpha (Homo sapiens) (UniProt P17612); details: at 0.1 µM
# [3] = biological target: cAMP-dependent protein kinase catalytic subunit alpha (Homo sapiens) (UniProt P17612); details: at 1 µM
# [4] = biological target: Protein kinase C alpha type (Homo sapiens) (UniProt P17252); details: at 0.1 µM
# [5] = biological target: Protein kinase C alpha type (Homo sapiens) (UniProt P17252); details: at 1 µM
# [6] = biological target: Protein kinase C beta type (Homo sapiens) (UniProt P05771); details: at 0.1 µM
# Protein kinase C beta type (Homo sapiens), sequence (P05771 2-671 limits assumed): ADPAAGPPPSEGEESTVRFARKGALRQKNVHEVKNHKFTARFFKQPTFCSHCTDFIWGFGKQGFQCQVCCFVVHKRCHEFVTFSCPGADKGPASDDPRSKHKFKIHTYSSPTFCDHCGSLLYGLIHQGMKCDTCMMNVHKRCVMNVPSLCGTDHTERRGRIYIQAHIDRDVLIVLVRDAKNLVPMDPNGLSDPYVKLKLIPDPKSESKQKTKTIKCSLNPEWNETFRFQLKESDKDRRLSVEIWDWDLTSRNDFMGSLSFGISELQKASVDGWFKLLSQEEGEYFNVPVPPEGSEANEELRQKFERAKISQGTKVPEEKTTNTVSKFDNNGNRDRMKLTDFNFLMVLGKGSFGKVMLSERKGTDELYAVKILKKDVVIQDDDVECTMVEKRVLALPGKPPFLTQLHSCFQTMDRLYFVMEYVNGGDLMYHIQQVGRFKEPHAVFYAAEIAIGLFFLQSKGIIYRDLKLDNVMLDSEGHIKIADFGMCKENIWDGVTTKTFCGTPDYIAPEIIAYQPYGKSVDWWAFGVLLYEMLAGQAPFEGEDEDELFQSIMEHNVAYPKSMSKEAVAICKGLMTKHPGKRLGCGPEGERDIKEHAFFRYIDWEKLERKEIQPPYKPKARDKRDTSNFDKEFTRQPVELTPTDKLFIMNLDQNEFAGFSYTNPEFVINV
# [7] = biological target: Protein kinase C beta type (Homo sapiens) (UniProt P05771); details: at 1 µM
# [8] = biological target: Protein kinase C eta type (Homo sapiens) (UniProt P24723); details: at 0.1 µM
# Protein kinase C eta type (Homo sapiens), sequence (P24723 whole entry): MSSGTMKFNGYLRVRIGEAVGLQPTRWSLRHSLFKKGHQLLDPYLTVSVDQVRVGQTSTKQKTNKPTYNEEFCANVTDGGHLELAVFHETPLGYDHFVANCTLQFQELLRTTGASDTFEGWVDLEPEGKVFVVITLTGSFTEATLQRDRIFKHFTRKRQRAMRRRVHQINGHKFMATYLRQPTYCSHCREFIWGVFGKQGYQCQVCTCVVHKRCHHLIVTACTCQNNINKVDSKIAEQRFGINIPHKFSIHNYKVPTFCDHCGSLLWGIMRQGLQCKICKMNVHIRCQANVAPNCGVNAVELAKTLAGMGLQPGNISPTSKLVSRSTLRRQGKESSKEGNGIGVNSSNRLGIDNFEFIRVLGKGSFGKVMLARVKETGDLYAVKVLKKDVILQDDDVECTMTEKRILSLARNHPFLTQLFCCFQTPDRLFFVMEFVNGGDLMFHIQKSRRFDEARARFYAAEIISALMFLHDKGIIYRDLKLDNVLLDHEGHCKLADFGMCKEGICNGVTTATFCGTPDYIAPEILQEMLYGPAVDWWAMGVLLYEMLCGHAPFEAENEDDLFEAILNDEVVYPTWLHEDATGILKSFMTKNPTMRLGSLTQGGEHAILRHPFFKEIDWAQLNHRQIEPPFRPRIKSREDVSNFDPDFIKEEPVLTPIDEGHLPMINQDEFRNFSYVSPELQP
# [9] = biological target: Protein kinase C eta type (Homo sapiens) (UniProt P24723); details: at 1 µM
# [10] = biological target: Protein kinase C gamma type (Homo sapiens) (UniProt P05129); details: at 0.1 µM
# [11] = biological target: Protein kinase C gamma type (Homo sapiens) (UniProt P05129); details: at 1 µM
# [12] = biological target: T2, Protein kinase C iota type (Homo sapiens) (UniProt P41743); details: at 0.1 µM
# T2 sequence (whole entry): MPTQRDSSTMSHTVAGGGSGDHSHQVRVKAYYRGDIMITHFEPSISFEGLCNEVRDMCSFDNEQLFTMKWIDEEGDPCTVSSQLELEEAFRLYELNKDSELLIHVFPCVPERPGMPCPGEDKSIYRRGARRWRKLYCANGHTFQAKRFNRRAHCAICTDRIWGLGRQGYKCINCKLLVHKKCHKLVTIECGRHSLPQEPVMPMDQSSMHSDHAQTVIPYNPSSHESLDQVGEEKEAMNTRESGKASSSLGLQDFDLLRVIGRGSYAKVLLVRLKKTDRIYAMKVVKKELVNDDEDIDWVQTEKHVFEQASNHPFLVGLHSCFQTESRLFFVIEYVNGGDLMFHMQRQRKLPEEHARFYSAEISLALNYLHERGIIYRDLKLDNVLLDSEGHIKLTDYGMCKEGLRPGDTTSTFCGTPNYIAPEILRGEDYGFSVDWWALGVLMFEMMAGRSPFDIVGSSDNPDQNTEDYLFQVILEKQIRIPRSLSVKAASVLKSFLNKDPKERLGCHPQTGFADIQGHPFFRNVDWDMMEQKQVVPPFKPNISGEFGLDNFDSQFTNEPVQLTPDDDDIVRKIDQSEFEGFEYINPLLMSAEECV
# [13] = biological target: T2, Protein kinase C iota type (Homo sapiens); details: at 1 µM
# [14] = biological target: Protein kinase C theta type (Homo sapiens) (UniProt Q04759); details: at 0.1 µM
# Protein kinase C theta type (Homo sapiens), sequence (Q04759 whole entry, looked up): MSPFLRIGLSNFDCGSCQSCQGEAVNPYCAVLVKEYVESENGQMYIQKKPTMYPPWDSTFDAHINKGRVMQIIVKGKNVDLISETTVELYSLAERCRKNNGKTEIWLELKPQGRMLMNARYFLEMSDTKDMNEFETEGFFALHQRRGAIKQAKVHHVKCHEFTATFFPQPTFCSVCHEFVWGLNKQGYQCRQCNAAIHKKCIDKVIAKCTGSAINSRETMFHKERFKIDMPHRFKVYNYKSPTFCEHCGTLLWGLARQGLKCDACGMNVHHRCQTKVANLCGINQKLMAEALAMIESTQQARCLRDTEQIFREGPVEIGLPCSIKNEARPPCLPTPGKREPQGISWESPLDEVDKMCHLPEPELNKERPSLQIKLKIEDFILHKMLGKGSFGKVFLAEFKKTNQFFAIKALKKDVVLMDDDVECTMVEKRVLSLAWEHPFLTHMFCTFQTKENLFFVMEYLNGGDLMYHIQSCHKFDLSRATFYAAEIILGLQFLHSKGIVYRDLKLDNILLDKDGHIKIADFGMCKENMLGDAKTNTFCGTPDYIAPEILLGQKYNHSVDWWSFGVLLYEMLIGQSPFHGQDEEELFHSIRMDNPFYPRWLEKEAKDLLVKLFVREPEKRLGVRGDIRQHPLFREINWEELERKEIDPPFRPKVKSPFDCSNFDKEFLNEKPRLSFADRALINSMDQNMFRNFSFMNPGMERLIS
# [15] = biological target: Protein kinase C theta type (Homo sapiens) (UniProt Q04759); details: at 1 µM
# [16] = biological target: Protein kinase C beta type (Homo sapiens) (UniProt P05771); details: at 0.1 µM; remark: listed apart in the source
# [17] = biological target: Protein kinase C beta type (Homo sapiens) (UniProt P05771); details: at 1 µM; remark: listed apart in the source
# [18] = biological target: T3, Serine/threonine-protein kinase D1 (Homo sapiens) (UniProt Q15139); details: at 0.1 µM
# T3 sequence (whole entry): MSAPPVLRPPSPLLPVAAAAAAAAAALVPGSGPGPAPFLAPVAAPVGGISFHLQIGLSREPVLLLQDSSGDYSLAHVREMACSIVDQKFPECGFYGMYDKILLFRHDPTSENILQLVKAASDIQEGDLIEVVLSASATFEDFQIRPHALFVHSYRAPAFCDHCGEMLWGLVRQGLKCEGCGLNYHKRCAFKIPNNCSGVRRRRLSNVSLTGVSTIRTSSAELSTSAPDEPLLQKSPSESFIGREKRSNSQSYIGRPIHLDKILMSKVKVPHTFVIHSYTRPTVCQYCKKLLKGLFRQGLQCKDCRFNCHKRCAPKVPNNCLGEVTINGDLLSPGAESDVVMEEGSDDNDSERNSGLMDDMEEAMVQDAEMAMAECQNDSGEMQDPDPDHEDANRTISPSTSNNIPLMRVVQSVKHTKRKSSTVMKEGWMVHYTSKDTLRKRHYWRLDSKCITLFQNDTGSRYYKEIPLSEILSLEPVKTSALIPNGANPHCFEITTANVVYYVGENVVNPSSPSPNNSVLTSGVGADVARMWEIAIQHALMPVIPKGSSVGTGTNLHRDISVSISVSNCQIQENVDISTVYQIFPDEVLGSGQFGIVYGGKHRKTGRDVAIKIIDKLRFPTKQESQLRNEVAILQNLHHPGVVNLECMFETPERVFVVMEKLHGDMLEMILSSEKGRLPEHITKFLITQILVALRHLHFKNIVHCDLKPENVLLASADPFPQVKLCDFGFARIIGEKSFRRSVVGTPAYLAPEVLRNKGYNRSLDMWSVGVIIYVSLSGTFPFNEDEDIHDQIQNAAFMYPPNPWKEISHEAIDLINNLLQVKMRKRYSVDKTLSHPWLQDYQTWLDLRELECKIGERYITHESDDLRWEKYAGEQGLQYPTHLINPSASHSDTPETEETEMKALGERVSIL
# [19] = biological target: T3, Serine/threonine-protein kinase D1 (Homo sapiens); details: at 1 µM
# [20] = biological target: T4, Serine/threonine-protein kinase D2 (Homo sapiens) (UniProt Q9BZL6); details: at 0.1 µM;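 also: reported percent inhibition values are means, part of the GSK PKIS kinase panel screen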
# T4 sequence (whole entry): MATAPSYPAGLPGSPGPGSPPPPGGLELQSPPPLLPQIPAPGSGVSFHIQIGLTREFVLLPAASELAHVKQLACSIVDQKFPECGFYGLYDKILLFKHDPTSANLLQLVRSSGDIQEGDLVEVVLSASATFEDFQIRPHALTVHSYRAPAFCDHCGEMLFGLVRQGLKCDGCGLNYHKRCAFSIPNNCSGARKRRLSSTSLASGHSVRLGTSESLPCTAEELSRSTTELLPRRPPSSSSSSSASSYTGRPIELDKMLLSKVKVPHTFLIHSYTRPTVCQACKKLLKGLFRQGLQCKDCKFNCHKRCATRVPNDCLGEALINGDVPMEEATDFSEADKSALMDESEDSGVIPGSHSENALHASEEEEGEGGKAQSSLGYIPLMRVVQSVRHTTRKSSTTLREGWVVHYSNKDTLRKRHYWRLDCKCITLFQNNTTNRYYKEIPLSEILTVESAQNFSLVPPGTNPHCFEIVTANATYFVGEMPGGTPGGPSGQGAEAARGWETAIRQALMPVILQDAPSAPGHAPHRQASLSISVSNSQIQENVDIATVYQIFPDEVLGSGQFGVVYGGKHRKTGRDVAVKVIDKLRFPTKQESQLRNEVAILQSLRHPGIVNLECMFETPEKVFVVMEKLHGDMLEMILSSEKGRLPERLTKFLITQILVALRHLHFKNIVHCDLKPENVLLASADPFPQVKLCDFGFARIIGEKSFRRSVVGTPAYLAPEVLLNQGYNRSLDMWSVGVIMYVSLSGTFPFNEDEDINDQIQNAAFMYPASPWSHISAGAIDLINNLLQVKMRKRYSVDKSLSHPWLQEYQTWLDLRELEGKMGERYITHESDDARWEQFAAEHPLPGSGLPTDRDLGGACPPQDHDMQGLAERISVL
SMILES,inhibition [1],inhibition [2],inhibition [3],inhibition [4],inhibition [5],inhibition [6],inhibition [7],inhibition [8],inhibition [9],inhibition [10],inhibition [11],inhibition [12],inhibition [13],inhibition [14],inhibition [15],inhibition [16],inhibition [17],inhibition [18],inhibition [19],inhibition [20]
CCn1c(-c2nonc2N)nc2cnc(Oc3cccc(NC(=O)c4ccc(N(C)C)cc4)c3)cc21,1.22%,19.6%,70.5%,0.56%,7.8%,16.7%,53.6%,43.6%,88%,3.96%,28.3%,6.04%,45%,5.55%,32.3%,4.27%,21.8%,1.61%,4.29%,1.81%
c1ccc(-c2nc3n(c2-c2ccc4c(c2)OCO4)CCC3)nc1,0.98%,1.49%,5.08%,0.9%,1.8%,3.53%,5.04%,1.35%,1.85%,0%,2.8%,2.19%,3.9%,1.78%,3.83%,1.96%,4.57%,1.92%,5.43%,1.94%
CC(=O)Nc1cccc(C#Cc2cncnc2Nc2ccc(OCc3cccc(F)c3)c(Cl)c2)c1,2.17%,2.17%,4.12%,0.9%,2.2%,0.65%,0.21%,0.22%,-0.44%,3.94%,3.97%,0.27%,2.04%,0.62%,-0.6%,1.6%,0.79%,1.8%,2.69%,1.88%
CCn1cc(-c2ccnc3[nH]ccc23)c(-c2cccc(NC(=O)Nc3ccc(OCc4ccccc4)cc3)c2)n1,-1.57%,4.08%,5.34%,1.25%,2.76%,0.5%,1.43%,-2.7%,1.78%,0.3%,2.68%,-0.3%,0.28%,0.93%,1.88%,0.47%,1.93%,2.3%,5.37%,18.8%
FC(F)(F)c1cccc(-c2nn3ncccc3c2-c2ccnc(Nc3ccc4c(c3)OCCO4)n2)c1,0.71%,1.01%,2.39%,0.53%,1.32%,0.07%,-2.34%,2.1%,1.3%,0.03%,2.4%,-1.47%,2.18%,0.59%,-0.24%,0.37%,0.77%,3.4%,33.6%,5.98%
CS(=O)(=O)CCNCc1coc(-c2ccc3ncnc(Nc4ccc(OCc5ccccc5)cc4)c3c2)c1,6.29%,1.59%,2.39%,0.46%,1.78%,0.47%,-1%,4.58%,3.63%,-2.12%,4.91%,1.33%,0.97%,1.31%,1.25%,-0.17%,1.35%,1.97%,2.95%,2.53%
[O-][S+]1CCN(Cc2ccc(-c3ccc4ncnc(Nc5ccc(OCc6cccc(F)c6)c(Cl)c5)c4c3)o2)CC1,4.4%,2.27%,3.13%,1.17%,1.29%,-0.91%,1.67%,2.12%,4.25%,3.03%,1.04%,3.42%,2.26%,2.17%,2.74%,2.05%,2.51%,5.58%,10.6%,4.6%
Fc1ccc(-c2cc(-c3c[nH]nc3-c3ccccn3)ccn2)cc1,0.78%,1.9%,2.54%,0.45%,0.88%,1.93%,3.1%,4.28%,6.6%,-0.18%,1.87%,2.53%,0.58%,3.15%,5.06%,1.48%,1.07%,4.79%,26.9%,6.43%
COc1cccc(-c2c[nH]c3c(N/N=C/c4ccncc4)ncnc23)c1,6.08%,1.57%,3.93%,0.02%,4.24%,2.33%,4.29%,2.72%,1.53%,2.27%,7.65%,4.1%,20.3%,0.91%,0.99%,1.66%,5.79%,1.3%,6.07%,1.26%
Cc1ccc2c(-c3ccnc(Nc4ccccc4)n3)c(-c3ccc(F)cc3)nn2n1,2.18%,1.83%,4.25%,1.15%,11.3%,1.13%,6.49%,0.7%,1.97%,2.27%,2.17%,1.43%,3.68%,1.21%,1.16%,1.79%,12.3%,10.1%,70.6%,24.6%
COc1cc2ncn(-c3cc(OCc4ccccc4C(F)(F)F)c(C(=O)N(C)C)s3)c2cc1OC,1.17%,0.88%,0.93%,-0.03%,0.21%,0.35%,-0.32%,1.66%,0.73%,-1.33%,0.13%,-0.68%,-2.2%,0.14%,-0.71%,0.03%,0.09%,0.6%,1.47%,1.09%
NC(=O)c1sc(-n2cnc3ccc(C(F)(F)F)cc32)cc1OCc1ccccc1Br,2.61%,3.12%,6.29%,0.78%,1.26%,-0.05%,1.5%,-0.93%,1.21%,-0.86%,3.75%,0.8%,0.82%,1.63%,2.57%,1.28%,1.31%,2.72%,3.86%,3.59%
O=C(Nc1n[nH]c2cc(-c3ccc(F)cc3)ccc12)C1CC1,1.87%,1.56%,5.1%,0.82%,2.18%,2.92%,6.56%,3.22%,6.59%,3.26%,5.71%,2.42%,3.67%,3%,5.04%,2.1%,4.04%,3.02%,5.62%,2.7%
Clc1ccc(-c2nn3ncccc3c2-c2ccnc(Nc3ccccc3)n2)cc1,0.53%,1.67%,2.52%,1.23%,-0.09%,0.65%,1.93%,-0.59%,-0.77%,-1.17%,-1.39%,0.23%,0.46%,0.91%,-0.72%,-0.06%,3.99%,1.65%,2.76%,1.23%
